In PMC4336329 (PLoS ONE, 2015):
Out of some 310,000 compounds screened, about 14,000 (4.5%) showed an effect of 50% or more. The effect is printed as a negative number. The sample holds strong results, similar compounds and a random draw of the others, so the mix is not that of the screen.

Biological target: human ether-à-go-go-related gene (hERG) potassium channel (human, UniProt Q12809)
Assay: primary screen, population patch clamp on CHO cells stably expressing hERG; higher = less effect of the substance
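Further: peak tail current of the secondary pulse compared with the same well before compound.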

Sequence of human ether-à-go-go-related gene (hERG) potassium channel (Q12809 whole entry, looked up): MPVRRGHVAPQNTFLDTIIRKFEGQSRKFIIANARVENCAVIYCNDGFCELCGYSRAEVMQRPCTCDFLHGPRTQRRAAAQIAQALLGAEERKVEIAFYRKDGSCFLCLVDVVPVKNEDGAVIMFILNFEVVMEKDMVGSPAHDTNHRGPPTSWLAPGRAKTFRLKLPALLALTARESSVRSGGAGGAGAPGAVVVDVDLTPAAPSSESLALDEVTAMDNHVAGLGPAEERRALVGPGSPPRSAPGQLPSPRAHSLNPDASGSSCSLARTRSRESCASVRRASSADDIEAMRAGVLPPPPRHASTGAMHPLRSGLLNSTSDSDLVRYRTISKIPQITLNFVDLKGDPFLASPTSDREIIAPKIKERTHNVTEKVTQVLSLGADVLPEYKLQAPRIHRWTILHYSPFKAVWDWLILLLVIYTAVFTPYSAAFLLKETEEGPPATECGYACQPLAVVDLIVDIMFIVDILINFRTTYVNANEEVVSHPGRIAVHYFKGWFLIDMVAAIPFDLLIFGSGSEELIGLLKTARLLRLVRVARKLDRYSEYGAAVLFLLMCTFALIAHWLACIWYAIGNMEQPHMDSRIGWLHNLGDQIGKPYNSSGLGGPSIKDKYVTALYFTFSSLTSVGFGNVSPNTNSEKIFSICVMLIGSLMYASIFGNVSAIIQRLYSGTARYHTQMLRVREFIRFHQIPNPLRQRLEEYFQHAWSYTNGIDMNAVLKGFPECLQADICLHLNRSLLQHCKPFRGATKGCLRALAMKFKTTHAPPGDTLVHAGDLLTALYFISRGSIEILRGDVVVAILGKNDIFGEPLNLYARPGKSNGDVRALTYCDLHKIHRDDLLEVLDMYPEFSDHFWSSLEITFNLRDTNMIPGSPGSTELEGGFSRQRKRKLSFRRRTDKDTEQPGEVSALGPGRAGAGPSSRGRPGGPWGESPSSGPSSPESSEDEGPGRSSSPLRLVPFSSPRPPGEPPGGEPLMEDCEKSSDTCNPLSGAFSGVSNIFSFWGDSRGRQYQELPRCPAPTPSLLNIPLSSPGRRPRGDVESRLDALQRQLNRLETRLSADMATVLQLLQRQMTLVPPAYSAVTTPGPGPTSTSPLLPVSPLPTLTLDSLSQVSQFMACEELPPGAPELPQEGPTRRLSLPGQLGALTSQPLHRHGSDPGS

In order of rising “hERG current change (%, negative = inhibition) at 10uM” value:
1. CCCCNC(=O)c1cc2c(=O)n3cccc(C)c3nc2n(CCN2CCOCC2)c1=N  -86%
2. COc1cc(OC)c(CN2CCN(c3ccc(F)cc3)CC2)cc1Br  -70.3%
3. COc1ccc(CN2CCN(c3ccc(F)cc3)CC2)c(OC)c1OC  -70.2%
4. COc1cc(OC)c(OC)cc1CN1CCN(c2ccc(F)cc2)CC1  -68.5%
5. COc1ccc(C2C(C#N)=C(N)Oc3n[nH]c(C)c32)cc1CN1CCN(c2ccc(F)cc2)CC1 (centres unmarked)  -65.6%
6. O=P(CCCCCCCCCP(=O)(c1ccccc1)c1ccccc1)(c1ccccc1)c1ccccc1  -56.1%
7. CCN(CC(=O)NCc1ccc(Cl)cc1)C(=O)c1ccc(S(=O)(=O)NCc2ccco2)cc1  -54.9%
8. CN(Cc1cccs1)C(=O)c1ccc(S(=O)(=O)NCc2ccco2)cc1  -54.2%
9. CCOCCCn1c(=N)c(C(=O)NCCN2CCOCC2)cc2c(=O)n3cccc(C)c3nc21  -53.6%
10. CN(Cc1ccc(Cl)cc1)C(=O)c1ccc(S(=O)(=O)NCc2ccco2)cc1  -51.8%
11. CC(C)c1ccc(CN(C)C(=O)c2ccc(S(=O)(=O)NCc3ccco3)cc2)cc1  -33.7%
12. CCN(CC(=O)NCc1ccc(Cl)cc1)C(=O)c1ccc(S(=O)(=O)N(C)C)cc1  -33.2%
13. COc1cc(OC)c(OC)cc1CN1CCN(c2ccccc2OC)CC1  -31.1%
14. CCNCCC(=O)N1c2ccccc2Sc2ccc(NC(=O)OCC)cc21.Cl  -29.6%
15. COc1cc(OC)c(CN2CCCCCCC2)cc1Br  -22.4%
16. Cc1nn(-c2ccccc2)c(C)c1CN(C)C(=O)c1ccc(S(=O)(=O)NCc2ccco2)cc1  -21.2%
17. CC1(C)CC2CC(C)(CN2C(=O)COC(=O)CNC(=O)c2ccc(Cl)c(Cl)c2)C1 (centres unmarked)  -20.9%
18. COc1ccc(S(=O)(=O)NCc2ccc(C(=O)N(C)Cc3ccco3)cc2)cc1  -19.1%
19. O=C(c1ccco1)N1CCN(S(=O)(=O)c2ccc(Br)s2)CC1  -16%
20. CC(C)N(C(=O)N1CCC(c2nc(-c3ccncc3)no2)CC1)C(C)C  -15.3%
21. COc1ccccc1CN(C)C(=O)c1ccc(S(=O)(=O)NCc2ccco2)cc1  -14.9%
22. O=C(NCc1cccs1)C1CCN(S(=O)(=O)c2ccc(Br)s2)CC1  -14.8%
23. COc1ccc(C2C(C#N)=C(N)Oc3n[nH]c(C)c32)cc1Cn1cc([N+](=O)[O-])cn1 (centres unmarked)  -14%
24. COc1ccc(CN2CCN(C(c3ccc(F)cc3)c3ccc(F)cc3)CC2)c(OC)c1OC.Cl  -13.3%
25. O=C(CN1C(=O)NC2(CCCCCC2)C1=O)NCCc1ccc(F)cc1  -13%
26. Cc1ccccc1C(=O)Nc1cccc(NC(=O)c2cccnc2)c1  -9.39%
27. CCc1cc2c(=O)n(N)c(CCC(=O)O)nc2s1  -8.56%
28. CCc1ccccc1NC(=O)CSc1n[nH]c(C)c1[N+](=O)[O-]  -8.12%
29. COc1ccc(C2C(C#N)=C(N)Oc3n[nH]c(C)c32)cc1Cn1nnc2ccccc21 (centres unmarked)  -8.03%
30. COc1cc(OC)c(OC)cc1CN1CCN(S(=O)(=O)c2ccc(F)cc2)CC1.O=C(O)C(=O)O  -7.69%
31. CCN(CC(=O)N1CCCCC1)S(=O)(=O)c1ccccc1  -7.12%
32. O=C(O)CCCCCCCCCCP(=O)(c1ccccc1)c1ccccc1  -7.05%
33. O=C(Cc1cccs1)Nc1nc(-c2ccc(F)cc2F)cs1  -4.34%
34. Cc1ccc(-n2nnnc2SCC(=O)c2c(N)n(C3CC3)c(=O)[nH]c2=O)c(C)c1  -4.23%
35. CC(C)N1C(=O)CCC1C(=O)NC1CCCC1 (centres unmarked)  -3.05%
36. COc1cc(NC(=O)c2cccnc2)c(Cl)cc1NC(=O)c1ccc(Cl)cc1  -0.00342%
37. Cc1ccc(NC(=O)CN2CCCCC2)c2c1CC(C)(C)O2  1.17%
38. COc1cc(/C=C2\SC(=O)NC2=O)ccc1Oc1cnccn1  2.14%
39. COC(=O)c1c(C)oc2cc(Br)c(OCC(=O)C(C)(C)C)cc12  6.12%
40. Cc1cccc(OCCOC(=O)C2CCN(S(=O)(=O)c3cccs3)CC2)c1  6.58%
41. CCOc1ccc(S(=O)(=O)N(CC)CC(=O)N2CCOCC2)cc1C  6.73%
42. CCCNC(=O)NCc1ccc(N2CCCC2=O)cc1  8.43%
43. CCN(CC(=O)Nc1c(F)cccc1F)C(=O)c1ccc(S(=O)(=O)NCc2ccco2)cc1  8.72%
44. O=P(O)(O)CCP(=O)(c1ccccc1)c1ccccc1  9.46%
45. COc1ccc(CN2CCNCC2)c(OC)c1OC  9.67%
46. CCNc1ccc(C(=O)O)cc1N  9.77%
47. CCOc1ccc(-c2cc(C(=O)N/N=C(\C)c3cccnc3)c3ccccc3n2)cc1  10.6%
48. S=c1[nH]nc(-c2ccccc2)n1/N=C/c1c[nH]c2ccccc12  12.1%
49. Cn1nnc2ccccc2c1=O  12.5%
50. C/C(=N\NC(=S)Nc1c(C)cccc1C)c1cc2ccccc2o1  15.1%
51. Cc1cccn2c(=O)c3cc(C(=O)NCCN4CCOCC4)c(=N)n(CCCN4CCOCC4)c3nc12  15.2%
52. CCOc1ncnc2c1sc1nc(C)cc(C)c12  16%
53. CCCn1cnc2c(=S)nc(N)[nH]c21  16.3%
54. COc1cc(OC)c(CN2CCCN(C)CC2)cc1Br  18.1%
55. Cc1cccn2c(=O)c3cc(C(=O)NCCN4CCOCC4)c(=N)n(CCN4CCOCC4)c3nc12  18.5%
56. CCn1ncc(/C=C2/SC(=S)NC2=O)c1C  23.6%
